These results are taken from PMC5540273 (PLoS ONE, 2017).

The structures appear in SMILES notation.

A word on the Kd: it is the free concentration of one partner at which half of the binding sites on the other are occupied at equilibrium, for simple one-to-one binding. Read a low Kd as a tighter complex.
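Note: kd values determined as follow-up on hits from a single-replicate KINOMEscan panel screen.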

The test system of the assay is KIT.
Compound `COC(=O)c1c(-c2ccccc2)c2cc(C(=O)O)ccc2c(=O)n1Cc1ccccc1` had a Kd of 100 nM. In other words, the sub-micromolar range. In turn, `Cc1cccc(-c2nc(-c3ccc(S(C)(=O)=O)cc3)sc2-c2ccnc(NCCc3ccccc3)c2)c1` returned a Kd of 120 nM. Then `Cc1ccc(NC(=O)Nc2cccc(C(F)(F)F)c2)cc1` [GSK955403], with 240 nM. Then `COC(=O)c1c(-c2ccccc2)c2cc(OC)ccc2c(=O)n1Cc1ccccc1`, with 170 nM; and `O=C(Nc1ccccc1)Nc1cccc(Oc2ccc3nccn3n2)c1`, with 0.94 nM. Then `Cc1ccc(C(=O)Nc2ccc(Nc3ccnc4cc(-c5ccccn5)ccc34)cc2O)cc1.Cl` [GW440146], with 2200 nM; and `Cc1ccc(NC(=O)Nc2cc(C(C)(C)C)nn2-c2ccccc2)cc1` [GSK1014915], with 260 nM; and `Cn1ccc2ncnc(Oc3ccc(NC(=O)Nc4ccccc4)cc3)c21`, with 0.6 nM.

The compound `CC(C)(C)c1ccc(C(=O)Nc2cn3cc(-c4cccnc4)ccc3n2)cc1` came in with a Kd of 320 nM. Then `Cc1ccc(NC(=O)Nc2cccc(Cl)c2)cc1-c1ccc(C(=O)Nc2ccncc2)cc1` [GSK1398468], with 180 nM; and `CC(=O)Nc1nc2cnc(Nc3cc(NC(=O)c4cccc(CCC#N)c4)ccc3C)nc2s1`, with > 10000 nM.
